# Measured values reported in paper PMC4336329 (PLoS ONE, 2015).
# Screen size: about 310,000 compounds; about 14,000 (4.5%) showed an effect of 50% or more. The effect is printed as a negative number. Shown is part of a subset that was picked to be rich in strong results.
# Biological target: human ether-à-go-go-related gene (hERG) potassium channel (human, UniProt Q12809)
# Assay: primary screen, population patch clamp on CHO cells stably expressing hERG; higher = less effect of the substance
# 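Note: peak tail current of the secondary pulse compared with the same well before compound.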
# human ether-à-go-go-related gene (hERG) potassium channel, sequence (Q12809 whole entry, looked up): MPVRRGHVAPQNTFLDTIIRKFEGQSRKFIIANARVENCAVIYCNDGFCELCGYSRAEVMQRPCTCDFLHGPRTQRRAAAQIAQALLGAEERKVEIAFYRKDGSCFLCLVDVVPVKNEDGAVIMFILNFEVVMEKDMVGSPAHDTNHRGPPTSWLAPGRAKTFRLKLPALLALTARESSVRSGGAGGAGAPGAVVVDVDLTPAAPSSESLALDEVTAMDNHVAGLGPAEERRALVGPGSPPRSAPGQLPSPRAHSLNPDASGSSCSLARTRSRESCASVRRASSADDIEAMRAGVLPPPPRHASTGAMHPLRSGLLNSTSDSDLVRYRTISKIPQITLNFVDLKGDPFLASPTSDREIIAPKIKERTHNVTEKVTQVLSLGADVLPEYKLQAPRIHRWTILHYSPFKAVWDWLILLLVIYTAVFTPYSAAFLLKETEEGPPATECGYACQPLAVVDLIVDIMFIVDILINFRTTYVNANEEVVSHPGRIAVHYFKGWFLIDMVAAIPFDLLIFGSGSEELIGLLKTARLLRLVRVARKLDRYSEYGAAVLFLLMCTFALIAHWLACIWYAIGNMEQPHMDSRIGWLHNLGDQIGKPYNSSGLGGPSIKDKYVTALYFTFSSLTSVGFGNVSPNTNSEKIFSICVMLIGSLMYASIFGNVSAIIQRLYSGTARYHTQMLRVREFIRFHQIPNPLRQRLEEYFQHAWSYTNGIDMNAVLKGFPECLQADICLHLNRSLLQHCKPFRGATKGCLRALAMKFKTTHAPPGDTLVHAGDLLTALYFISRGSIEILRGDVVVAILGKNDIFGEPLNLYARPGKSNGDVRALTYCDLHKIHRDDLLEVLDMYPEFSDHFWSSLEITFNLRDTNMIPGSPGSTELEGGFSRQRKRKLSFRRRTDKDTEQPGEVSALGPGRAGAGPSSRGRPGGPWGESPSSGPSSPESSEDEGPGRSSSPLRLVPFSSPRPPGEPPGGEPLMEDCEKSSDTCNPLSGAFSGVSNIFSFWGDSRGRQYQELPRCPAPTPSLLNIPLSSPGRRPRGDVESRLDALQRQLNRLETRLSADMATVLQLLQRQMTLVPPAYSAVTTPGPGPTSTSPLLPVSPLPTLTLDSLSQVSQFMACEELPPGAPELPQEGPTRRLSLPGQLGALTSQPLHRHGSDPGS
row,Compound,"hERG current change (%, negative = inhibition) at 10uM [%]"
1,COc1ccc(Cl)cc1NC(=O)CCS(=O)(=O)c1ccc(Br)cc1,3.8
2,Cc1ccc2c(c1)N(C)/C(=C/c1cccc[n+]1C)S2.[I-],-47.5
3,CC(COc1ccc(/C=C/c2ccccc2)cc1)[N+](C)(C)C.[I-] (centres unmarked),-9.04
4,CCOC(=O)N1CCN(c2ccc(Cl)c(Cl)c2)CC1,-11.1
5,O=c1cc(C(F)(F)F)c2sc(N3CCCCC3)nc2[nH]1,20.1
6,COc1ccc(CN(CCNC(=O)CCCCC(=O)NCCN(Cc2ccc(OC)cc2)C(C)C)C(C)C)cc1.Cl,-5.63
7,CCOC(=O)c1ccc(Nc2cc(C)nc(C)c2C(=O)OCC)cc1.Cl,-62.6
8,CC(=O)Nc1ccc(S(=O)(=O)N2CCN(Cc3cccs3)CC2)cc1.O=C(O)C(=O)O,-7.69
9,O=c1c2[nH]c3ccc(Br)cc3c2ncn1Cc1ccncc1,-4.79
10,COc1ccc(NC(=O)N(Cc2ccc(C)cc2)Cc2cccnc2)c(OC)c1,-10.6
11,CC(Cc1cccs1)NC(=O)Nc1ccc(F)cc1 (centres unmarked),18.2
12,CCN(Cc1ccccc1)C(=O)c1ccc(CS(=O)c2ccccc2C)o1 (centres unmarked),-43.9
13,O=C(Nc1ccccc1)N1CCC(c2ccccc2)C1 (centres unmarked),-4.49
14,CCOc1ccc(N(CC(=O)NCc2ccc(OC)cc2)C(=O)CCC(=O)Nc2nccs2)cc1,8.55
15,COC(=O)C1=C(C)N(Cc2ccccc2)C(=NCCCCO)N[C@H]1c1ccccc1,-53.2
16,CCOc1ccc(C(=O)N2CCCC2)cc1OC,-14.7
17,Cc1cc(C)c2[nH]c(O)c(N=NC3=NC(=O)CS3)c2c1,-19.6
18,CCOc1ncccc1C(=O)Nc1cccc(S(=O)(=O)N2CCCCC2)c1,-7.03
19,C=CCOc1ccc2oc(=O)cc(C)c2c1,-1.62
20,Cc1ccc(N(CC(=O)NC2CCCC2)C(=O)CCC(=O)Nc2nc(C)cs2)cc1,-11.9
21,CN1C(=O)C(C2c3ccccc3C(=O)N2Cc2ccccc2)C(=O)N(C)C1=O (centres unmarked),3.38
22,Cc1noc(C)c1S(=O)(=O)N(CC(=O)N1CCn2c1nc1ccccc12)c1ccc(C(C)C)cc1,-14.9

row,Compound,"hERG current change (%, negative = inhibition) at 10uM [%]"
1,Br.C=CCN1C(c2ccccc2)=CS/C1=C(\C#N)c1nnc2n1CCCCC2,-59.2
2,O=C(NCCO)N1c2ccccc2Sc2ccccc21,5.99
3,COC(=O)c1ccc2c(=O)n(CC3CCCO3)c(SCC(=O)Nc3ccccc3OC)nc2c1 (centres unmarked),-4.41
4,Cc1cccc(COCC(Cc2ccccc2)N2CCN(C(=O)c3cccc(Cl)c3)CCC2=O)c1 (centres unmarked),-15.1
5,CN(C)Cc1ccccc1C1(O)c2ccccc2CSc2ccccc21.Cl (centres unmarked),9.09
6,CCOc1ccc(-c2nnn(CC(=O)c3ccc4c(c3)OCCO4)n2)cc1OCC,-1.86
7,CC(CN1CCN(Cc2ccccc2)CC1)c1ccccc1.O=C(O)C(=O)O (centres unmarked),-14
8,CSc1nnc2c3ccccc3n(Cc3ccccc3)c2n1,25.8
9,O=[N+]([O-])c1cccc(-c2nc3ccc([N+](=O)[O-])cc3[nH]2)c1,8.34
10,COc1ccc(CC(=O)NNC(=O)CCC(=O)Nc2cc(C)ccc2C)cc1,10.4
11,CC[C@H](C)Cc1cn([C@@H](CCCN=C(NC(=O)OC(C)(C)C)NC(=O)OC(C)(C)C)C(=O)NCCCCCCCCCCC(=O)N2CCN(C(=O)OC(C)(C)C)CC2)nn1,4.2
12,CCOC(=O)N1CCN(CC(=O)Nc2ccc(C)cc2)CC1,-63.2
13,COc1cc(/C=N/NC(=O)C2CCN(CC(O)COCc3ccccc3)CC2)ccc1O (centres unmarked),-78.1
14,CC(C)Sc1nc2ccccc2n2cnnc12,-6.25
15,Cc1ccc(C(=O)N/C(=C\c2ccc(-c3cccc([N+](=O)[O-])c3)o2)C(=O)NC(C)(C)C)cc1,1.94
16,OC(CN1CCC(Cc2ccccc2)CC1)C(F)(F)F (centres unmarked),5.97
17,COc1ccc(NS(=O)(=O)c2cccc(C(=O)N(C)Cc3ccc(SC)cc3)c2)cc1,-9.93
18,CC(Oc1ccc(F)cc1)C(=O)NN (centres unmarked),18.6
19,CC(C)C[C@@H]1NC(=O)[C@H](CO)NC(=O)c2cc([N+](=O)[O-])cc(I)c2OCC[C@@H](C(N)=O)NC1=O,2.3
20,CC1Cc2ccccc2N1S(=O)(=O)c1cccc(C(=O)NCCCn2ccnc2)c1 (centres unmarked),-50.1
21,O=S(=O)(NCC(c1cccnc1)N1CCOCC1)c1ccccc1 (centres unmarked),4.6
22,Cn1c(O)c(C=NCCN2CCNCC2)c(=O)[nH]c1=O,13.6

row,Compound,"hERG current change (%, negative = inhibition) at 10uM [%]"
1,COc1ccc(S(=O)(=O)N(CCN2CCOCC2)Cc2cc(OC)ccc2OC)cc1,-10.7
2,CC(C)c1ccc(N(CCc2ccccn2)C(=O)C(C)(C)C)cc1,-5.99
3,Cc1c(Cl)cccc1NC(=O)Nc1ccccc1C(N)=O,19
4,CN(C)c1ccc(/C=N/NC(=O)c2ccc(Cn3cc(Br)cn3)o2)cc1,-46.1
5,COCCNc1ccc(-c2n[nH]c(=O)c3ccccc23)cc1[N+](=O)[O-],9.51
6,COc1ccc(C(=O)N2CCN(c3ccc(C)cc3)CC2)cc1OC,-21.8
7,C=CCn1c(SCC(=O)N2CCN(c3ccccc3)CC2)nc2c([nH]c3ccccc32)c1=O,13.3
8,OCCNCC(O)Cn1c2ccccc2c2ccccc21 (centres unmarked),10.2
9,Cc1ccc(CNC(=O)Cn2c([N+](=O)[O-])cnc2C)cc1,11.3
10,O=C(NCCCN1CCc2ccccc2C1)Nc1ccc(Cl)cc1,-65.5
11,Cc1ccc(Nc2nc(N)nc(CSc3ncccn3)n2)cc1,-18.7
12,CCCN1CCN(c2ccc([N+](=O)[O-])cc2C#N)CC1,-72
13,O=[N+]([O-])c1ccc(Sc2cccc3cccnc23)c([N+](=O)[O-])c1,16.6
14,COc1ccc(Cn2c(C(F)(F)F)ccc(C(N)=O)c2=O)cc1,1.62
15,COc1nc(NCCN2CCOCC2)nc(Nc2ccc([N+](=O)[O-])cc2)n1,-50.7
16,COC(=O)C1=C(C)N(c2ccc(C(=O)OC)cc2)C(=O)C1,22.3
17,CC(C)(C)NC(=O)CN(Cc1cccs1)C(=O)C1COc2ccccc2O1 (centres unmarked),-14.7
18,O=C(Cc1ccccc1)NC1CCN(C(=O)c2ccc([N+](=O)[O-])cc2)CC1,-47.7
19,O=C(CC1S/C(=N/N=C/c2cccs2)NC1=O)Nc1ccc(Cl)cc1 (centres unmarked),-3.86
20,CSc1ccc(C(=O)C2CCCN(Cc3ccn[nH]3)C2)cc1 (centres unmarked),-26.6
21,COc1ccc(Br)c(C(=O)N2CCN(S(=O)(=O)/C=C/c3ccccc3)CC2)c1,-58.8
22,COc1ccccc1N1CCN(C(=O)c2ccc(S(=O)(=O)N3CCCCC3)cc2)CC1,-10.2

row,Compound,"hERG current change (%, negative = inhibition) at 10uM [%]"
1,Cc1ccc(-n2c(SCC(=O)N3CC(=O)Nc4ccccc43)nc3ccccc3c2=O)cc1,-1.05
2,O=C(O)C(Cc1c[nH]c2ccccc12)NS(=O)(=O)c1ccc(Br)cc1 (centres unmarked),8.36
3,C/C(=C\c1ccccc1)CN1CCC(C(=O)N2CCC(C)CC2)CC1.O=C(O)C(=O)O,-63
4,Cc1oc(-c2ccc(Cl)cc2)nc1CN1CCC(C(=O)NCc2cccnc2)CC1,-65.9
5,CC(C)OCC(O)CN1CCC(Cc2ccccc2)CC1.Cl (centres unmarked),-56.9
6,CC1(C)C2CCC1(C)C(OC(=O)CCn1ccnc1)C2 (centres unmarked),-25.5
7,CCC(CC)c1nnc(NC(=O)c2cc(C(=O)OC)cc([N+](=O)[O-])c2)s1,7.7
8,Cc1c(C=C2C(=O)N(C)C(=S)N(C)C2=O)c2ccccc2n1CC(=O)NCC1CCCO1 (centres unmarked),4.95
9,O=C(Nc1ccc(CN2CCOCC2)cc1)c1ccc(-c2cccc(Cl)c2)o1,-52.8
10,O=c1cc(CN2CCN(S(=O)(=O)/C=C/c3ccccc3)CC2)c2ccc(O)cc2o1,-76.8
11,CCOC(=O)c1sc(NC(=O)c2ccc3ncsc3c2)nc1C,10.8
12,CN(C)C=O.Oc1cccc2c(NC(=S)Nc3ccc(OC(F)F)cc3)cccc12,-49.5
13,CCc1ccc(CCC(=O)Nc2ccc(C)c(C)c2)o1,-20.8
14,C/C(=N\NC(=O)CSc1nc(C)cc(C)n1)c1ccc([N+](=O)[O-])cc1,-10.8
15,COc1ccc(CNc2ccc(-c3ccccc3OC)nn2)cc1,-13.1
16,CCN(CC)CCN(Cc1cc2cccc(C)c2[nH]c1=O)C(=S)Nc1ccccc1,-66.2
17,Clc1cc(Cl)cc(Nc2ncn[nH]2)c1,-8.8
18,CCn1cc(C(=O)OCC(=O)N(C)Cc2ccccc2)c(=O)c2ccc(C)nc21,-11.1
19,COC(=O)C1=C(C)N(Cc2ccccc2)C(=O)N[C@H]1c1ccc(Br)cc1,-10.9
20,Cc1cc2c(NC(=O)CCCC(=O)O)cccc2nn1,13.6
